Targets with a hit are over-represented here; the source holds about 7,900 in all. About 0.6% of all pairs of compound and target were hits. Unmarked numbers belong to inactive results.
Tests used:
Experiment in all cases: log2 fold change, soluble protein after heating vs DMSO (PISA); higher = thermal stabilisation; K562 cells, 10 uM, 30 min; active = over 0.2 and 3.5 SD of the protein, either way, in both replicates (recomputed)
[1] = compound: CC[C@@H]1C(=O)N(C)c2cnc(Nc3ccc(C(=O)NC4CCN(C)CC4)cc3OC)nc2N1C1CCCC1
Procedure, shortened: (§1)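 For each measurement, 10 μM compound was applied for 30 min to K562 cells at 2×10^6 cells/mL. Aliquots were heated for 3 min across 48°C-58°C, pooled, and extracted in PBS with 0.5% NP-40 at 4°C; the supernatant after 21,000xg for 90 min was soluble protein. This was quantified by TMTpro 16plex LC-MS/MS with channel sums equalised, and thermal stability was reported relative to control samples from duplicates, on a log2 fold-change scale.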

[2] = compound: CC[C@@H]1C(=O)N(C)c2cnc(Nc3ccc(C(=O)N[C@H]4CC[C@H](N5CCN(CC6CC6)CC5)CC4)cc3OC)nc2N1C(C)C [volasertib]
Procedure, shortened: as §1

[3] = compound: CC[C@H](C)N1C=C(C2=C(C=C(C=C21)C3=CN=C(C=C3)N4CCNCC4)C(=O)NCC5=C(C=C(NC5=O)C)C)C
Procedure, shortened: as §1

[4] = compound: CC[C@H](C)[C@@H](C(=O)N[C@@H]([C@@H](C)O)C(=O)N[C@@H](CC(C)C)C(=O)[C@]1(CO1)C)NC(=O)[C@H]([C@@H](C)CC)N(C)C(=O)C [epoxomicin]
Procedure, shortened: as §1

[5] = compound: CCn1c(C(=O)N(C2CC2)C2CC2)cc2c3c(ncn3C)c(Nc3cc(C)n(C)n3)nc21
Procedure, shortened: as §1

[6] = compound: CCn1cc(-c2ccnc3[nH]c(-c4cccc(CN(C)C)c4)cc23)c(-c2ccc(NC(=O)N(C)C)cc2)n1
Procedure, shortened: as §1

[7] = compound: CN(C)CC(=O)Nc1ccc2[nH]c(=O)c3ccccc3c2c1
Procedure, shortened: as §1

[8] = compound: CN(CCOC1=CC=C(C=C1)C[C@H]2C(=O)NC(=O)S2)C3=CC=CC=N3 (racemic) [rosiglitazone]
Procedure, shortened: as §1

[9] = compound: CN1C2=C(C3=C1C(=O)N(N=C3)CC4=CC(=CC=C4)N)SC(=C2)S(=O)C
Procedure, shortened: as §1

[10] = compound: CN1CCC(CNc2ccc3ncc(-c4cccc(OC(F)(F)F)c4)n3n2)CC1
Procedure, shortened: as §1

[11] = compound: CN1CCN(CCOc2cc(OC3CCOCC3)c3c(Nc4c(Cl)ccc5c4OCO5)ncnc3c2)CC1 [saracatinib]
Procedure, shortened: as §1

[12] = compound: CN1CCN(c2nc(C3=C(c4c[nH]c5ccccc45)C(=O)NC3=O)c3ccccc3n2)CC1 [sotrastaurin]
Procedure, shortened: as §1

[13] = compound: CN1CC[C@H](c2c(O)cc(O)c3c(=O)cc(-c4ccccc4Cl)oc23)[C@H](O)C1 [alvocidib]
Procedure, shortened: as §1

[14] = compound: CN1CCc2c(c3ccccc3n2Cc2ccc(C(=O)NO)cc2)C1 [Tubastatin A]
Procedure, shortened: as §1

[15] = compound: CNC(=O)C1=CC=CC=C1NC2=NC(=NC=C2Cl)NC3=C(C=C(C=C3)N4CCOCC4)OC
Procedure, shortened: as §1

[16] = compound: CNC(=O)c1ccc(Nc2ncc(C(F)(F)F)c(NCc3nccnc3N(C)S(C)(=O)=O)n2)cc1 [defactinib]
Procedure, shortened: as §1

[17] = compound: CNCc1ccc(-c2[nH]c3cc(F)cc4c3c2CCNC4=O)cc1 [rucaparib]
Procedure, shortened: as §1

[18] = compound: CNc1nc(-c2ccc3c(N)n[nH]c3c2)cc(N2C[C@@H](C(=O)NC3CCCCC3)CC[C@H]2C)n1
Procedure, shortened: as §1

[19] = compound: COC(=O)N[C@@H](C)CNc1nccc(-c2cn(C(C)C)nc2-c2cc(Cl)cc(NS(C)(=O)=O)c2F)n1 [encorafenib]
Procedure, shortened: as §1

[20] = compound: COC(=O)[C@H](CCSC)NC(=O)C1=C(C=C(C=C1)NC[C@H](CS)N)C2=CC=CC=C2
Procedure, shortened: as §1

Chain of UniProt Q96LJ7 (Q96LJ7 whole entry, looked up): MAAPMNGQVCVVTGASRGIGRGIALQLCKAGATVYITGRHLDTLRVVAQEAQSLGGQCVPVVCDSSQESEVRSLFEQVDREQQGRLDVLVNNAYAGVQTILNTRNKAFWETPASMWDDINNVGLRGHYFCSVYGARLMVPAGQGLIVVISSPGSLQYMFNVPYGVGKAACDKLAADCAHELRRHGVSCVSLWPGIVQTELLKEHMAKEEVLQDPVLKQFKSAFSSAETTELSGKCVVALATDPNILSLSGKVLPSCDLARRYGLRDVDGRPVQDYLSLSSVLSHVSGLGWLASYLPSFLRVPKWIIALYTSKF
Chain of UniProt Q04637 (Q04637 whole entry, looked up): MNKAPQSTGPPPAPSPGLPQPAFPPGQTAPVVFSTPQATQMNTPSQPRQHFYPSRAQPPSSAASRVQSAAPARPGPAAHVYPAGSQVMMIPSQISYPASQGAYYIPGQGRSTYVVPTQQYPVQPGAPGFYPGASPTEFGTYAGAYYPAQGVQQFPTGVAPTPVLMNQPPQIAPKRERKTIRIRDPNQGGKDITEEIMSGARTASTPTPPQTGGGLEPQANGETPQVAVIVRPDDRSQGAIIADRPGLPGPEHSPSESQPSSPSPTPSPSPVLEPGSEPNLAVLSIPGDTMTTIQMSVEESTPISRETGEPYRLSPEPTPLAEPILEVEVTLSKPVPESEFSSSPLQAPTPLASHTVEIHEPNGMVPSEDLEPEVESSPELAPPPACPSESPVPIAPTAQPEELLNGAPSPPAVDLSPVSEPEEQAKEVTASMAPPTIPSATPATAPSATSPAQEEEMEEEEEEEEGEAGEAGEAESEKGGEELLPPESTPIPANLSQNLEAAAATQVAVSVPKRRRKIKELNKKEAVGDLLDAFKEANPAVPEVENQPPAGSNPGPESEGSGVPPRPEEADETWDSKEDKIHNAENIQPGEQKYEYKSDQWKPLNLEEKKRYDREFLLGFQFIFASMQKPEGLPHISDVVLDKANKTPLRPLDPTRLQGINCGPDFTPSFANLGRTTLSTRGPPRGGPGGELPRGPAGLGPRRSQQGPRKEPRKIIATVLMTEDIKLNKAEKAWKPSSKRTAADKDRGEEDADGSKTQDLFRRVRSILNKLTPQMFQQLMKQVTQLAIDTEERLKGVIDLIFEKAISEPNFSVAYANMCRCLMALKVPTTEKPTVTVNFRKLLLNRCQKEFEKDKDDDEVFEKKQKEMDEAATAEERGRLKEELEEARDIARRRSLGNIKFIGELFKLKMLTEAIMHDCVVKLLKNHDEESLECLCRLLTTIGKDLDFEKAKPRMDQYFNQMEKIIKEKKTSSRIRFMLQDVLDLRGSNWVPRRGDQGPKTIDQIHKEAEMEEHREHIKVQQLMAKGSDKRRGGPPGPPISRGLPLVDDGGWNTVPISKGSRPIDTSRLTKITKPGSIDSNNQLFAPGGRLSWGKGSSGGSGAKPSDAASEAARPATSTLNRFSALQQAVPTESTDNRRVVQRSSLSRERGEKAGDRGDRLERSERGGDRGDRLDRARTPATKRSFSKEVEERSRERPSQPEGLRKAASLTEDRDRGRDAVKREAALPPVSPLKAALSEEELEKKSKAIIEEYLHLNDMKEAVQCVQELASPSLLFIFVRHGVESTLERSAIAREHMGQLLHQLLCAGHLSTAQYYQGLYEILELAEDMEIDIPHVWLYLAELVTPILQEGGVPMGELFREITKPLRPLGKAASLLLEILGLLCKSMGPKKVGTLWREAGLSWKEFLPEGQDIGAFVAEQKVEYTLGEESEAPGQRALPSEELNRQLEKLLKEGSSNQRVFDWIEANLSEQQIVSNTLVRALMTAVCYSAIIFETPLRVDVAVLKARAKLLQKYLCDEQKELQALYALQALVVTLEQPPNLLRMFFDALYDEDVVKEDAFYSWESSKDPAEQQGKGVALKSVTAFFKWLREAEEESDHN
Chain of UniProt Q16254 (Q16254 whole entry, looked up): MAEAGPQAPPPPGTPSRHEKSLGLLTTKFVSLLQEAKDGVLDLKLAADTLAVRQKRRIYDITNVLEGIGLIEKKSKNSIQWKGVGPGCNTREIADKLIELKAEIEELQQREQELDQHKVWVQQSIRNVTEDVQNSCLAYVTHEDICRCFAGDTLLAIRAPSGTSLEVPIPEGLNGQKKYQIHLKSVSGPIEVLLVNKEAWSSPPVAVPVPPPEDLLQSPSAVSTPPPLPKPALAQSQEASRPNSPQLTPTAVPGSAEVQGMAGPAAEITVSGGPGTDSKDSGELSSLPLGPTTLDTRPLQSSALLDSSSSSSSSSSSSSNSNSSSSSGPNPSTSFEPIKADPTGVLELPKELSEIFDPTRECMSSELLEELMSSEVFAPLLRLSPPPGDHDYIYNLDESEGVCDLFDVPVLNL

| Target | log2 fold change [1] | log2 fold change [2] | log2 fold change [3] | log2 fold change [4] | log2 fold change [5] | log2 fold change [6] | log2 fold change [7] | log2 fold change [8] | log2 fold change [9] | log2 fold change [10] | log2 fold change [11] | log2 fold change [12] | log2 fold change [13] | log2 fold change [14] | log2 fold change [15] | log2 fold change [16] | log2 fold change [17] | log2 fold change [18] | log2 fold change [19] | log2 fold change [20] |
| --- | --- | --- | --- | --- | --- | --- | --- | --- | --- | --- | --- | --- | --- | --- | --- | --- | --- | --- | --- | --- |
| EIF4G1 isoform 8 (UniProt Q04637) | -0.114 | -0.487 | 0.174 | 0.016 | -0.076 | 0.005 | 0.031 | 0.047 | 0.181 | -0.425 | -0.08 | -0.36 | 0.021 | 0.034 | -0.067 | 0.008 | 0.197 | -0.017 | 0.092 | -0.05 |
| E2F4 (UniProt Q16254) | -0.057 | -0.139 | 0.036 | -0.008 | -0.017 | -0.025 | -0.024 | 0.056 | 0.009 | -0.245 (active) | -0.012 | -0.056 | -0.134 | 0.028 | -0.045 | -0.122 | -0.025 | -0.02 | -0.002 | -0.042 |
| DHRS1 (UniProt Q96LJ7) | 0.164 | 0.302 | 0.039 | -0.062 | 0.034 | -0.098 | -0.048 | -0.022 | -0.051 | 0.065 | -0.074 | 0.153 | -0.018 | 0.022 | 0.375 | -0.007 | 0.031 | 0.392 | -0.116 | -0.116 |

— the supplement of paper PMC10849652
